# Experimental data as given in PubChem BioAssay AID684 (PCMD, 2007).
# In all, about 62,000 compounds went through this assay and about 95 (0.2%) were called active. Cut-off read from the data, not from the text of the source: active = inhibition above about 20% (passing the limit was not always enough); inactive = the rest. The full list was thinned out, with actives kept by preference.
# Molecular target: Coagulation factor XII (Homo sapiens) (UniProt P00748)
# Assay: blockers of FXIIa protease activity – biochemical, pooled compound mixtures, fluorogenic substrate, primary screen (AID 684);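 note: 0% = enzyme without compound and 100% = no enzyme blank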
# Conditions: purified FXIIa, at 5 µM, stronger effect = higher value
# Sequence of Coagulation factor XII (Homo sapiens) (P00748 20-372 limits assumed): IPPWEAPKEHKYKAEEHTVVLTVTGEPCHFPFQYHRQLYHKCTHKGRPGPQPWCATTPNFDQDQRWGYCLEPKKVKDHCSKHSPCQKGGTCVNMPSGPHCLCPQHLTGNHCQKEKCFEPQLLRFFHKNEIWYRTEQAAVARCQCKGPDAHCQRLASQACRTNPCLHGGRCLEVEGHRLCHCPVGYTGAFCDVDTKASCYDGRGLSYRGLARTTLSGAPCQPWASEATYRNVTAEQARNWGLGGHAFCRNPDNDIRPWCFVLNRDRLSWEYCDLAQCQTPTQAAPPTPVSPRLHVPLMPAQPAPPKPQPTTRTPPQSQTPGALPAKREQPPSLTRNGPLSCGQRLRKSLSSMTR
# Sequence of Coagulation factor XII (Homo sapiens) (P00748 373-615 limits assumed): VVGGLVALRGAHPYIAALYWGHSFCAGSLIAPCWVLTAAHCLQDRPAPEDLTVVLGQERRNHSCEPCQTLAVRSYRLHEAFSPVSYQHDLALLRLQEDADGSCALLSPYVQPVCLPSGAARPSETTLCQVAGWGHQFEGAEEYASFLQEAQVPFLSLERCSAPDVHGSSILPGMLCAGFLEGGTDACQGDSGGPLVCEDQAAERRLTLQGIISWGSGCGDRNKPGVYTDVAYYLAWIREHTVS
row,SMILES,inhibition
1,CCCCOC(=O)Nc1nccs1,0.87% (inactive)
2,Cn1c2c(c(=O)n(C)c1=O)CN(Cc1ccco1)CN2,-0.485% (inactive)
3,COC(=O)C(C)N(C#N)c1nc(C)nc(C)n1 (configuration not stated),9.14% (inactive)
4,CCCS(=O)(=O)N1CCCC(C(=O)NCCN2CCCCC2C)C1 (configuration not stated),1.05% (inactive)
5,COc1ccc(C(=O)c2oc3ccc(Br)cc3c2NC(C)=O)cc1,1.19% (inactive)
6,CC(NC(=O)c1ccc(Cl)cc1)C(=O)N1CCCCC1 (configuration not stated),6.69% (inactive)
7,CCn1cc(C(=O)NCC2COc3ccccc3O2)c2cc(OC)c(OC)cc2c1=O (configuration not stated),3.64% (inactive)
8,CC1(C)CC(=O)c2sc(N)nc2C1,4.78% (inactive)
9,Cc1ccc(-n2ncc3c2ncn2nc(-c4ccco4)nc32)c(C)c1,0.945% (inactive)
10,C=CCn1cnc2scc(-c3ccccc3)c2c1=O,12.3% (inactive)
11,Cn1cc(S(=O)(=O)N2CCC(Cc3ccccc3)CC2)c(=O)n(C)c1=O,-15.8% (inactive)
12,O=C(CCS(=O)(=O)c1ccccc1)Nc1nc2c(s1)CCCC2,24.1% (inactive)
13,N#Cc1c(N)sc2c1CCN(C(=O)OCc1ccccc1)C2,-18% (inactive)
14,O=C(CN1C(=O)COc2ccccc21)NCCN1CCc2ccccc2C1,2.87% (inactive)
15,Cc1ccc(CN2C(=O)CCC2C(=O)NCCCN2CCCCC2C)cc1 (configuration not stated),5.07% (inactive)
16,Cc1cccc(CSc2nnc(Cn3c(=O)sc4ccccc43)n2C)c1,0.99% (inactive)
17,Cc1ccc2[nH]c(=O)c(-c3nc4c(C)cccn4c3NCc3ccco3)cc2c1,-0.355% (inactive)
18,CCCCC(=O)N(c1ccc(OC)cc1)C1C=CS(=O)(=O)C1 (configuration not stated),4.62% (inactive)
19,CCOC(=O)N1CCN(S(=O)(=O)c2cc(Br)cc3c2N(C(=O)C2CC2)CC3)CC1,2.7% (inactive)
20,O=S(=O)(c1ccccc1)N(CC(O)CN1CCCCC1)c1ccccc1 (configuration not stated),10.6% (inactive)
21,N#Cc1ccc(CSc2nnc(-c3ccccn3)n2-c2ccc(Cl)cc2)cc1,-14.6% (inactive)
22,O=C(NCc1cccnc1)c1cn(-c2ccccc2)nc1-c1cccs1,5.99% (inactive)
23,CCOc1ccc2[nH]c(=O)c(CN(CCCO)C(C)=O)cc2c1,-3.55% (inactive)
24,O=C1CCC(=O)N1CCOP1(=O)COc2ccccc2OC1,2.03% (inactive)
25,O=C(c1cc(-c2ccc(O)cc2)on1)N1CCCc2ccccc21,3.9% (inactive)

row,SMILES,inhibition
1,COc1cccc(N(CC(=O)Nc2cccc(N(C)S(C)(=O)=O)c2)S(C)(=O)=O)c1,-3.08% (inactive)
2,Cc1nc2ccc(S(=O)(=O)NCC(=O)NCCN3CCCCC3C)cc2s1 (configuration not stated),9.34% (inactive)
3,CC(C)Oc1ccc(C2NC(=O)NC2=O)cc1 (configuration not stated),-16.2% (inactive)
4,O=c1[nH][nH]c(=O)c2cc(N3CCCC3)ccc12,10.2% (inactive)
5,N#Cc1ccc(OCCN2C(=O)NC3(CCSC3)C2=O)cc1 (configuration not stated),18.5% (inactive)
6,CCCOC(=O)c1[nH]c2c(c1C)C(=O)CC(c1cc(OC)c(OC)c(OC)c1)C2 (configuration not stated),3.98% (inactive)
7,Brc1ccc(OCCn2ccnc2)cc1,10.3% (inactive)
8,O=C(c1ccc(-n2cnnn2)cc1)N1CCN(C(c2ccccc2)c2ccccc2)CC1,1.76% (inactive)
9,CCN1CCCC1CNC(=O)Cn1cnc2ccc(S(=O)(=O)N3CCC(C)CC3)cc2c1=O (configuration not stated),9.9% (inactive)
10,CCO/C([O-])=N/c1c[n+](N2CCOCC2)no1,3.21% (inactive)
11,CC(C)C[C@H](NC(=O)NCCc1ccc(Cl)cc1)C(=O)O,5.46% (inactive)
12,O=C1C(=O)N(CCN2CCOCC2)C(c2ccccn2)/C1=C(/O)c1ccc(Cl)cc1 (configuration not stated),5.72% (inactive)
13,CCOC(=O)Cc1csc(NC(=O)C(C)(C)C)n1,3.6% (inactive)
14,CCC(C)Sc1nc2c(c(=O)[nH]c(=O)n2C)n1CC(O)COc1cccc2ccccc12 (configuration not stated),-0.685% (inactive)
15,CCS(=O)(=O)n1nc(-c2ccccc2)nc1SCc1ccccc1,6.08% (inactive)
16,COCCNC(=O)CSc1nc2c(n1-c1ccccc1)CCCC2,1.41% (inactive)
17,Cc1c(NC(=O)c2coc(=O)c(Br)c2)c(=O)n(-c2ccccc2)n1C,-0.015% (inactive)
18,CC(C)C(=O)Nc1c(C(=O)c2ccc(F)cc2)oc2ccccc12,-2.16% (inactive)
19,C=CCn1c(=O)c2ccccc2n2c(SCC(=O)N3CCCc4ccccc43)nnc12,-6.74% (inactive)
20,Cc1ccc(S(=O)(=O)Nc2ccc3ncccc3c2)cc1,-13.2% (inactive)
21,CC(C)c1ccc(N2CC(C(=O)Nc3nccs3)CC2=O)cc1 (configuration not stated),3.69% (inactive)
22,N#CCCN1CCN(S(=O)(=O)c2ccc(S(=O)(=O)NC3CCCCC3)cc2)CC1,4.97% (inactive)
23,CCOc1ccc(CCNC(=O)C(CC)n2nc(C)n3c(cc4sccc43)c2=O)cc1OCC (configuration not stated),8.5% (inactive)
24,COCc1cc(C)nc(SCC(=O)Nc2cccc(C)c2)c1C#N,21.5% (active)
25,N#CC(C(=O)c1ccc(S(=O)(=O)N2CCCCCC2)cc1)c1nc2ccccc2[nH]1 (configuration not stated),-9.55% (inactive)

row,SMILES,inhibition
1,COc1ccc(C2/C(=C(/O)c3ccccc3)C(=O)C(=O)N2c2ncccn2)cc1OC (configuration not stated),2.12% (inactive)
2,COc1ccc2c(c1)C(C)=CC(C)(C)N2C(=O)CNCc1ccc2c(c1)OCO2,17% (inactive)
3,CCCC(NS(=O)(=O)c1ccc(OC)cc1)C(=O)O (configuration not stated),10.4% (inactive)
4,CCCN1C(=O)C(NS(=O)(=O)c2ccc(N)cc2)(C(F)(F)F)C(C(=O)OC)=C1C (configuration not stated),4.13% (inactive)
5,COc1ccc(S(=O)(=O)N2CCN(c3ncnc4c(-c5ccccc5)nsc34)CC2)cc1,4.31% (inactive)
6,CCc1nc(C)cn1S(=O)(=O)c1cc(OC)c(C)cc1C,9.21% (inactive)
7,COC(=O)C1=CN(C)C=C(C(=O)OC)C1c1ccc(Cl)cc1Cl,-3.3% (inactive)
8,CCC1=[N+]([O-])C(C)(/C(C)=N\O)N(O)C1(C)C (configuration not stated),-9.09% (inactive)
9,COc1ccc(CC(NC(C)=O)C(=O)NC2CCN(C(=O)Nc3ccc(C#N)cc3)CC2)cc1OC (configuration not stated),-19% (inactive)
10,CC(=O)Nc1ccc(S(=O)(=O)Nc2nc3n(n2)C(c2ccccc2)CC(=O)N3)cc1 (configuration not stated),-18.2% (inactive)
11,Cn1c(=O)c2[nH]c(NCC3CCCO3)nc2n(-c2ccccc2)c1=O (configuration not stated),-14.8% (inactive)
12,CC1(C)C2CCC1(C)C(OC(=O)CCn1ccnc1)C2 (configuration not stated),3.17% (inactive)
13,Cc1ccc(S(=O)(=O)c2c(N)n(C)c3nc4ccccc4nc23)cc1,-4.52% (inactive)
14,Cc1nc2ccc(NC(=O)N3CCC(c4ccccc4)C3)cc2nc1C (configuration not stated),-16.9% (inactive)
15,Cc1nnc(SCc2cc(=O)[nH]c(N3CCN(Cc4ccccc4)CC3)n2)s1,2.33% (inactive)
16,COC(=O)c1oc2ccc(Br)cc2c1NC(C)=O,8.62% (inactive)
17,O=C1CN(C(=O)COC(=O)C2CC(=O)N(Cc3ccco3)C2)c2ccccc2N1 (configuration not stated),-15.4% (inactive)
18,Cc1ccnc(SCCn2c(N(C)Cc3ccccc3)nc3c2c(=O)n(C)c(=O)n3C)n1,5.5% (inactive)
19,Cc1ccc(-c2nn(-c3ccccc3)cc2CN(Cc2ccccc2)C(=O)CCC(=O)O)o1,1.27% (inactive)
20,O=C(COc1ccccc1)N1CCc2ccccc2C1,9.32% (inactive)
21,COc1ccccc1N1CCN(C(=O)c2c(-c3c(Cl)cccc3Cl)noc2C)CC1,-18.6% (inactive)
22,c1ccc(-c2noc(-c3cccs3)n2)nc1,3.97% (inactive)
23,Cc1cc2ccccc2n2c(SCC(=O)N3CCN(C(=O)c4ccco4)CC3)nnc12,-6.12% (inactive)
24,CC1CCCCC1NC(=O)CSc1nnc(N)s1 (configuration not stated),4.21% (inactive)
25,CCOC(=O)c1cccc(NC(=O)CCn2nnc3ccccc32)c1,-0.18% (inactive)

row,SMILES,inhibition
1,COc1ccccc1C(=O)C(O)c1ccccc1OC (configuration not stated),5.88% (inactive)
2,CCC(C(=O)Nc1ncccn1)(C(F)(F)F)C(F)(F)F,9.39% (inactive)
3,Cc1noc(C)c1S(=O)(=O)N(CC(=O)NCc1ccc(Cl)cc1)c1ccc2c(c1)OCO2,-1.99% (inactive)
4,O=C(CCCn1c(=O)[nH]c2cc(Cl)ccc2c1=O)NCCN1CCN(c2ccccc2)CC1,6.45% (inactive)
5,Cc1ccc(SCc2cc(=O)[nH]c(N3CCCCC3)n2)cc1,3.87% (inactive)
6,O=C1Nc2ccccc2C12Nc1ccccc1S2 (configuration not stated),-1.23% (inactive)
7,COC(=O)c1cccc(NC(=O)CSc2nc(C)cc(=O)[nH]2)c1,9.59% (inactive)
8,COC(=O)c1cc(C(=O)OC)cc(N2C(=O)CC(N3CCN(c4ccccc4)CC3)C2=O)c1 (configuration not stated),7.93% (inactive)
9,O=C(c1cc(-c2ccccc2O)on1)N1CCCC1,-13.8% (inactive)
10,Cn1c(=NC(=O)C2CC2)sc2cc(F)cc(F)c21,6.96% (inactive)
11,Cc1ccc(-n2ncc3c(N4CCN(c5ccc(F)cc5)CC4)ncnc32)c(C)c1,2.92% (inactive)
12,O=C(CN1CCN(S(=O)(=O)/C=C/c2ccccc2)CC1)NC(=O)NCc1ccco1,-1.11% (inactive)
13,CC12CCC(C(=O)N3CCN(c4ncccn4)CC3)(c3nc4ccccc4nc31)C2(C)C (configuration not stated),11.8% (inactive)
14,COc1cccc(Oc2ccc(N)cc2)c1,-12.6% (inactive)
15,CC(=O)Nc1ccc(S(=O)(=O)N2CCC(N(C)CCC(C)C)CC2)cc1,-1.44% (inactive)
16,CCOC(=O)c1ccc(N2C(=O)CC(Sc3nc(O)c(CC)c(=O)[nH]3)C2=O)cc1 (configuration not stated),-16.1% (inactive)
17,CC(C)Cn1c(CN(Cc2ccccc2)Cc2ccccc2)nc2c1c(=O)n(C)c(=O)n2C,2.03% (inactive)
18,c1nnc2c3c4c(sc3ncn12)CCC4,-20.4% (inactive)
19,CC1CCCC(NC(=O)CSc2nccn2C)C1C (configuration not stated),4.17% (inactive)
20,COc1ccc(N2CC(C)Cn3c2nc2c3c(=O)n(Cc3ccccc3F)c(=O)n2C)c(OC)c1 (configuration not stated),10.8% (inactive)
21,Cc1ccccc1C(OCC(O)CN1CCCCC1CCO)c1ccccc1 (configuration not stated),4.15% (inactive)
22,O=C(NCCCNCc1ccccc1)c1ccc(/C=N/O)nc1,1.86% (inactive)
